Bioassay records (PubChem BioAssay)
GIRK2 act: Activators of human GIRK2-containing channels | P48051 | HEK293 GIRK2/NPY4 cells, thallium flux fluorescence | activation (% efficacy), % for hits at 37.5 µM | 34,000 tested, under 10 active | AID 1259324;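 active means primary screen hit, no activity in plain HEK293 cells, and in GIRK2-only cells above 5% efficacy rising with concentration; inactive means the rest, including fluorescent compounds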;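 further: efficacy is normalized control-subtracted fluorescence 15 s after thallium addition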
Target sequence (P48051 whole entry, looked up): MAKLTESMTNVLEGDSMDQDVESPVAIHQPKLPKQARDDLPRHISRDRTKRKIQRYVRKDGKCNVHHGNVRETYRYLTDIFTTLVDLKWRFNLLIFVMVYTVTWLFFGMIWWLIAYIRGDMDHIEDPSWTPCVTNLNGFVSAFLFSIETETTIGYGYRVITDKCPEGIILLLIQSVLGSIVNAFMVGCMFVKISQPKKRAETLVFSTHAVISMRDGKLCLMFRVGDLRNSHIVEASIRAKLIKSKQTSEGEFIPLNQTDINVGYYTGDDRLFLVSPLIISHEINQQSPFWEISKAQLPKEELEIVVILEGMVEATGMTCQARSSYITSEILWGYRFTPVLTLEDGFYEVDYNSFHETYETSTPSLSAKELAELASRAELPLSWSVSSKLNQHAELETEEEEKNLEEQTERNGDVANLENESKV
GluA2 TARP mod: GluA2-stargazin AMPA receptor complex modulation; HEK293 GluA2+stargazin, membrane potential dye (FDSS), glutamate EC50; hits were called plate by plate, in both directions; calls only at 30 µM; 3.5% of 40,000 active; AID 1259245;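 active means any of four per-well response measures lying three or more SD from its plate-wide compound average, in either direction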
Numbers without * were called inactive; i = inactive; . = no result shown; + = active, no number. Only a selection was taken, and hits are over-represented in it overall.

SMILES | GIRK2 act | GluA2 TARP mod
COc1ccc(CNC(=O)CN2C(=O)N(c3cccc(OC)c3)S(=O)(=O)c3ccccc32)cc1 | i | i
Cc1cc(NC(=O)CSc2ncc(-c3ccc(F)cc3)o2)ccc1F | i | .
CCC(C(=O)NCCOc1ccc2nnc(-c3ccc(OC)cc3)n2n1)c1ccccc1 (stereo not given) | i | i
CNC(=O)C(=O)Nc1cc(N2CCCS2(=O)=O)ccc1OC | . | i
CCCCn1c(NCCCN2CCOCC2)nc2c1c(=O)[nH]c(=O)n2C | i | i
O=C(CCCCn1c(=O)c2ccccc2n(CC(=O)NC2CCCCC2)c1=O)NC1CCCCC1 | i | +
Cc1ccc(Nc2cc(C)nc(N3CCN(C(=O)c4ccc5c(c4)OCO5)CC3)n2)cc1 | . | i
O=C(Nc1cccc(N2CCCC2=O)c1)c1ccc2c(c1)OCO2 | . | i
CS(=O)(=O)c1ccc(CC(=O)Nc2cccc(-c3nc4ccccc4o3)c2)cc1 | . | i
O=C(Nc1ccc(F)c(Cl)c1)c1cc(C2CC2)n(C2CCS(=O)(=O)C2)n1 (stereo not given) | i | +
COc1cccc(-c2cc(CC(=O)NCCCN(C)C)no2)c1 | i | i
Cc1ccc(-n2c(-c3ccccc3)cn3c4c(=O)n(CCN5CCOCC5)c(=O)n(C)c4nc23)cc1 | . | i
O=C(NCC1CCN(C(=O)/C=C/c2ccco2)CC1)C1c2ccccc2Oc2ccccc21 | i | i
Cc1ccc(OCC(=O)Nc2ccc3c(c2)N(CCC(C)C)C(=O)C(C)(C)CO3)cc1 | . | +
COc1ccc(/C=C2\Oc3cc(O)ccc3C2=O)cc1OC | . | +
C#CCn1c(C2CC(=O)N(C(C)(C)C)C2)nc2ccccc21 (stereo not given) | . | i
COc1ccc(C(=O)Nc2nnc(-c3cc(C)n(C)n3)o2)cc1OC | i | +
Cc1onc(-c2ccccc2Cl)c1C(=O)N1c2ccccc2CC1C(N)=O (stereo not given) | i | i
O=C(CSCc1ccccc1)NCC1CCN(C(=O)c2cc3ccccc3o2)CC1 | i | i
CCCCCCCCCn1c(N2CCNCC2)nc2c1c(=O)[nH]c(=O)n2C | 9.0%* | +
O=C(Nc1ccccc1)Nc1ccc2c(c1)N(C(=O)c1ccccc1)CCC2 | i | .
CCOC(=O)CN1C(=O)CN(C(=O)c2ccccc2)C1=S | . | +
COc1ccc(S(=O)(=O)N2CCOC23CCN(C(=O)c2cc(C)oc2C)CC3)cc1 | i | i
OC(COc1ccc(-c2ccccc2)cc1)CN1CCN(c2ccccn2)CC1 (stereo not given) | . | i
CC(=O)N1CCN(S(=O)(=O)c2ccc(C(=O)Nc3ccc(F)cc3)cc2)CC1 | i | i
SMILES | GIRK2 act | GluA2 TARP mod
CC(C)NC(=O)c1nsc(C(=O)N2CCSCC2)c1N | i | i
Cc1ccccc1-c1ccc(SCC(=O)NCc2ccc3c(c2)OCO3)nn1 | i | +
CCC(C)NC(=O)Cn1c(=O)n(-c2ccc(OC)cc2)c(=O)c2ccccc21 (stereo not given) | . | i
COc1cccc(C(=O)Nc2nnc(-c3cc(C)nn3C)o2)c1OC | i | .
CCCc1c(C(=O)Nc2cccc(C(=O)OC)c2)nnn1-c1ccccc1 | i | +
CCNC(=O)CSc1nc(-c2ccccc2)c(NC(=O)CCc2ccc(OC)cc2)s1 | i | i
O=C(Nc1ccc(C(F)(F)F)cc1)c1ccc(S(=O)(=O)NCCc2ccccc2)o1 | i | i
COc1ccc(C(=O)NCCOc2cc(C)cc(C)c2)c(OC)c1 | i | +
O=c1nc(SCc2ccc([N+](=O)[O-])cc2)c2c(n1CC1CCCO1)CCC2 (stereo not given) | i | i
CC(=O)NCCc1nc2ccccc2n1Cc1c(C)cc(C)cc1C | i | i
O=C(Nc1ccc(F)cc1F)c1ccc(=O)n(Cc2ccc(C(F)(F)F)cc2)c1 | i | +
CC(C(=O)N1CCCC1)c1ccc([N+](=O)[O-])cc1 (stereo not given) | . | i
CN1CCN(c2nc(N3CCOCC3)c3ccccc3n2)CC1 | . | +
CC(=O)Nc1ccc(C(=O)/C=C/N(C)C)c(O)c1 | i | i
COc1ccccc1OCC(=O)Nc1ccc2c(c1)N(C(=O)C(C)(C)C)CC2 | i | +
Cc1ccc(S(=O)(=O)c2ccc(=O)n(CC(=O)N3CCN(c4ccccc4F)CC3)n2)cc1 | i | i
CCOc1ccc2ccccc2c1C(=O)NCc1nc(C)no1 | i | .
O=C(Nc1ccccc1F)c1nc(-c2cnccn2)no1 | i | i
Cn1nc(CNC(=O)c2cccc(C#N)c2)c2ccccc2c1=O | i | +
COc1ccc(CCS(=O)(=O)Nc2ccc3c(c2)N(C(=O)C(C)(C)C)CC3)cc1 | i | +
O=C1/C(=C/c2cccc(Br)c2)Oc2cc(O)ccc21 | . | i
CCS(=O)(=O)c1ccc(CC(=O)N2CCN(c3nc4c(C)ccc(Cl)c4s3)CC2)cc1 | . | +
COc1cc(/C=C2\Oc3cc(OC(=O)c4c(OC)cccc4OC)ccc3C2=O)cc(OC)c1OC | . | i
COC(=O)Nc1nc(CC(=O)NCCc2c[nH]c3ccccc23)cs1 | i | .
C#CCn1c(SCCOc2cccc(OC)c2)nc2ccccc21 | . | +
SMILES | GIRK2 act | GluA2 TARP mod
COc1cc(C(C)=O)ccc1OCC(=O)NCCn1nc(-c2cccs2)ccc1=O | i | i
CC(=O)Nc1ccc(NC(=O)CSc2nc(=O)n(CCCO)c3c2CCCC3)cc1 | i | i
COc1ccc(S(=O)(=O)N2CCCC2CNC(=O)C(=O)NCc2ccncc2)cc1 (stereo not given) | . | i
CC(=O)N1CCCC1c1nc2ccccc2n1CCCOc1c(C)cccc1C (stereo not given) | i | +
COCCNC(=O)Cn1cc(OC)c(=O)cc1CSc1nc(C)cs1 | i | i
CN(C)C(CNC(=O)C(=O)NC1CC1)c1ccc(F)cc1 (stereo not given) | i | i
CCCc1nc2ccccc2n1Cc1ccccc1OC | . | +
COc1ccc(-c2cc(CC(=O)N3CCOCC3)no2)cc1OC | i | i
COc1ccc(S(=O)(=O)CCC(=O)Nc2cc(C)cc(C)c2)cc1 | i | i
CCOC(=O)C1=C(C)NC(=O)NC1c1cccc2ccccc12 (stereo not given) | . | i
CCc1cccc2sc(N3CCN(C(=O)Cc4ccc(S(=O)(=O)CC)cc4)CC3)nc12 | . | +
O=C(NNC(=O)c1ccc(=O)n(Cc2ccccc2)c1)c1ccc(Cl)cc1 | i | i
CCCS(=O)(=O)N1CCCc2cc(NS(=O)(=O)c3cc(C)ccc3OCC)ccc21 | . | i
O=C(NCC1CCN(Cc2ccccc2)CC1)C(=O)Nc1ccc2c(c1)OCCO2 | i | i
CCOc1ccccc1NC(=O)Cn1cc(-c2ccccc2)c2ncn(CCOC)c(=O)c21 | i | i
CC(=O)Cc1nsc(NC(=O)c2cc(-c3ccc([N+](=O)[O-])cc3)oc2C)n1 | i | +
